Assay outcomes as filed in PubChem BioAssay.
The list is not random: actives were taken first. Their share in the collection is about 2.9%.
Candida biofilm – kills Candida albicans biofilms; C. albicans biofilm + clotrimazole, Alamar Blue; inhibition, % at 6 µM; actives 0.14% (n = 85,000);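 active = inhibition above 20%; inactive = inhibition below 20%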;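 also: preformed 24 hr biofilms exposed to compound for 48 hr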
ERa SRC1 pot – enhances coactivator binding to human estrogen receptor alpha; actives 1.3% (n = 86,000); TR-FRET ERalpha-LBD/SRC-Cy5 coactivator binding, 2 h; 100 = basal binding, no effect; P03372; coactivator binding (% of control), % at 25.6 µM; AID 639; in the data active = activity above about 200%;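 also: binding measured in presence of low estradiol as agonist stimulus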
Target sequence (P03372 whole entry, looked up, the tested form may be a part): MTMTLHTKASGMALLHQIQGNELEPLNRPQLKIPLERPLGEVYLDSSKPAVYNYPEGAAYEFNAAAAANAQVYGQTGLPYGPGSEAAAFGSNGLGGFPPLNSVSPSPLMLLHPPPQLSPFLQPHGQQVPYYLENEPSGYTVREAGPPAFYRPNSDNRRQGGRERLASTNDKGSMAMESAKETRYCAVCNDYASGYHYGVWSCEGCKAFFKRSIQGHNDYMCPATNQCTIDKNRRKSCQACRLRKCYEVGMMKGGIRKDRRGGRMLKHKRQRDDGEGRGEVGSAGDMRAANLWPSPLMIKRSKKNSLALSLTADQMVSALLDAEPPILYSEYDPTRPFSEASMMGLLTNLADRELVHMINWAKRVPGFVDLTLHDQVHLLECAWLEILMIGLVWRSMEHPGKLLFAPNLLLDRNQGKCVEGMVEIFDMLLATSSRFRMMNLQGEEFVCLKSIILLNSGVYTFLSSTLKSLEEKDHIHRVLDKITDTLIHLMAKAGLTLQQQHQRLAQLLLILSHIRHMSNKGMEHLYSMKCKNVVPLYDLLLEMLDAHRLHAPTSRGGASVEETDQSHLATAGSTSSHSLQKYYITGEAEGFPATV
Smad3 inh – Smad3 (human) transcription factor binding inhibition; P84022; TR-FRET Smad3/Dy647-FoxH1 peptide binding, europium anti-His; inhibition, % at 25 µM; actives 0.29% (n = 88,000);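 active = compounds that reduce the energy-transfer binding signal between the protein and its labelled peptide by more than half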
ERb SRC1 inh – ER-beta (human) coactivator binding inhibition. TR-FRET ER-beta LBD / SRC1-Cy5 peptide binding; receptor agonist-loaded with 1 µM estradiol. actives 1.3% (n = 86,000). inhibition, % at 25.6 µM;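 active = compounds whose percent inhibition of the receptor-coactivator binding signal exceeds about 50% in the single-dose screen, limit read from the data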
ERa coact inh – blocks coactivator binding to human estrogen receptor alpha | P03372 | TR-FRET ER-alpha LBD / SRC-1 peptide, estradiol-bound | inhibition, % at 25.6 µM | actives 1.7% (n = 86,000); in the data active = inhibition above about 50%
HePTP inh – blocks human HePTP tyrosine phosphatase. P35236. recombinant HePTP phosphatase activity, OD absorbance. inhibition, % at 20 µM. actives 0.64% (n = 110,000). AID 521; in the data active = inhibition above about 50%; inconclusive = no clear call, values can overlap the other calls
Large screens that a line does not name were inactive; [ ] = dose if it differs, or a comment.

COc1ccc(NS(=O)(=O)c2ccc(C3CCCCC3)cc2)cc1	none (no result: Candida biofilm, ERa SRC1 pot, Smad3 inh, ERb SRC1 inh, ERa coact inh)
Cc1cc(C)cc(OCC(=O)Nc2ccc(N3CCCC3)cc2)c1	ERb SRC1 inh 71, ERa coact inh 97[fluorescence artefact?]
FC(F)(F)c1cnc(Nc2ccc(N3CCOCC3)cc2)c(Cl)c1	ERb SRC1 inh 86[fluorescence artefact?], ERa coact inh 63[fluorescence artefact?]
CCC(=O)Nc1cc(OC)c(NC(=O)c2ccccc2)cc1OC	ERb SRC1 inh 53[fluorescence artefact?], ERa coact inh 64[fluorescence artefact?]
Cc1cccc(OCC(=O)Nc2cccc(-c3nnc(-c4ccccc4)o3)c2)c1C	ERa coact inh 72[fluorescence artefact?]
CCOc1ccc(C2=CS/C(=C(\C#N)c3nnc4n3CCCCC4)N2CC)cc1	none
Cc1cccc(OCC(=O)Nc2ccc(N3CCCC3)cc2)c1C	ERb SRC1 inh 59[fluorescence artefact?], ERa coact inh 95[fluorescence artefact?]
CN1CCN(c2ccc(NC(=O)COc3ccccc3Cl)cc2)CC1	ERb SRC1 inh 72[fluorescence artefact?], ERa coact inh 57[fluorescence artefact?]
Cc1nn(CC(=O)Nc2ccc3c(c2)oc2ccccc23)c(=O)c2ccccc12	ERb SRC1 inh 51[fluorescence artefact?], ERa coact inh 81[fluorescence artefact?]
Cc1ccc(-n2ncc3c(=O)[nH]c(SCC(=O)N4CCOCC4)nc32)cc1	none
O=C(Nc1nc(-c2nc3ccccc3s2)cs1)c1ccco1	ERa SRC1 pot 288[fluorescence artefact?]
CC1=CC(=C2C(=O)c3ccccc3C2=O)C=C(C)O1	ERa SRC1 pot 884[fluorescence artefact?]
O=[N+]([O-])c1ccc(-c2ccc(/C=N/Nc3nnc4c(n3)[nH]c3ccccc34)o2)cc1	none (no result: Candida biofilm, ERa SRC1 pot, Smad3 inh, ERb SRC1 inh, ERa coact inh)
Cc1cc2nc3s/c(=C\c4cc5c(cc4[N+](=O)[O-])OCO5)c(=O)n3c2cc1C	none (no result: Candida biofilm, ERa SRC1 pot, Smad3 inh, ERb SRC1 inh, ERa coact inh)
CCc1nc(N)nc(N)c1-c1ccc(Cl)cc1	ERa SRC1 pot 246
CC(C)(C)C(=O)CNS(=O)(=O)c1ccc(S(=O)(=O)NC2CCCC2)cc1	ERa SRC1 pot 284[fluorescence artefact?]
COc1ccccc1NC(=O)CC1CCCCC1	none (no result: Candida biofilm, ERa SRC1 pot, Smad3 inh, ERb SRC1 inh, ERa coact inh)
O=C1CC2c3ccccc3C1C1C(=O)N(c3ccccc3)C(=O)C21 (stereo not drawn)	HePTP inh 103 (no result: Candida biofilm, ERa SRC1 pot, Smad3 inh, ERb SRC1 inh, ERa coact inh)
O=C(CN1C(=O)c2ccc([N+](=O)[O-])cc2C1=O)NN1C(=O)c2ccccc2C1=O	none (no result: Candida biofilm, ERa SRC1 pot, Smad3 inh, ERb SRC1 inh, ERa coact inh)
COc1ccc(-c2oc(NC(=O)CCl)c(C#N)c2-c2ccc(OC)cc2)cc1	ERb SRC1 inh 55[fluorescence artefact?] (no result: HePTP inh)
N=C(N)S[C@@H]1c2ccccc2-c2cc([N+](=O)[O-])ccc21	Smad3 inh 69 (no result: Candida biofilm, ERa SRC1 pot, ERb SRC1 inh, ERa coact inh, HePTP inh)
Cc1ccc(OCC(=O)Nc2ccc(N3CCCC3)cc2)cc1C	ERb SRC1 inh 82[fluorescence artefact?], ERa coact inh 99[fluorescence artefact?]
O=C(O)c1ccccc1N=Nc1cc(-c2ccccc2)oc1O	HePTP inh 101 (no result: Candida biofilm, ERa SRC1 pot, Smad3 inh, ERb SRC1 inh, ERa coact inh)
Cc1ccc(-n2nc3cc(C)c(NC(=O)c4oc5ccccc5c4C)cc3n2)cc1	none (no result: Candida biofilm, ERa SRC1 pot, Smad3 inh, ERb SRC1 inh, ERa coact inh)
Cc1ccc(O)c(C2=Nc3ccccc3N=C(c3ccco3)C2)c1	ERa SRC1 pot 228[fluorescence artefact?] (no result: HePTP inh)
Fc1ccc(OCCN2CCCCC2)cc1	none (no result: Candida biofilm, ERa SRC1 pot, Smad3 inh, ERb SRC1 inh, ERa coact inh)
O=C1Nc2cc3c(cc2Sc2ccccc21)OCCO3	ERa SRC1 pot 234[fluorescence artefact?]
CC(=O)NC1=NC(=O)/C(=C\c2ccc(Br)o2)S1	HePTP inh 102 (no result: Candida biofilm, ERa SRC1 pot, Smad3 inh, ERb SRC1 inh, ERa coact inh)
CCCCCc1ccc(/C(C)=N/Nc2nc(C)cc(=O)[nH]2)cc1	none (no result: Candida biofilm, ERa SRC1 pot, Smad3 inh, ERb SRC1 inh, ERa coact inh)
CC(C)c1ccc(NC(=O)CSc2nc3c(c(=O)[nH]2)CCC3)cc1	ERa coact inh 100[fluorescence artefact?]
O=C(Cc1ccccc1)NC(NC(=O)Cc1ccccc1)c1ccc(Br)cc1	none (no result: Candida biofilm, ERa SRC1 pot, Smad3 inh, ERb SRC1 inh, ERa coact inh)
OC(COc1cccc(Cl)c1)Cn1cnc2ccccc21 (stereo not drawn)	none (no result: Candida biofilm, ERa SRC1 pot, Smad3 inh, ERb SRC1 inh, ERa coact inh)
CC1C(C(=O)N(C=O)c2ccccc2F)C2C=CC1C21CC1 (stereo not drawn)	none (no result: Candida biofilm, ERa SRC1 pot, Smad3 inh, ERb SRC1 inh, ERa coact inh)
COc1cccc2cc(C(N)=O)c(=O)oc12	none (no result: Candida biofilm, ERa SRC1 pot, Smad3 inh, ERb SRC1 inh, ERa coact inh)
Cc1ccc(-n2ncc3c(=O)[nH]c(SCC(=O)N4CCN(c5ccccc5)CC4)nc32)cc1	ERb SRC1 inh 53[fluorescence artefact?]
Cc1cc(C)c2cc(CN(CCO)C(=O)Nc3ccc(Cl)cc3)c(=O)[nH]c2c1	ERa SRC1 pot 232
C#CCn1c(=NC(=O)c2ccc(Br)s2)sc2cccc(OC)c21	ERa SRC1 pot 333[fluorescence artefact?], ERa coact inh 57[fluorescence artefact?] (no result: HePTP inh)
COC(=O)C1=C(C)N(c2ccc(Cl)cc2)C(=O)/C1=C\c1ccccc1O	none (no result: Candida biofilm, ERa SRC1 pot, Smad3 inh, ERb SRC1 inh, ERa coact inh)
CS(=O)(=O)N(Cc1ccccc1)c1ccccc1C(=O)Nc1ccc(Cl)c(C(F)(F)F)c1	none (no result: Candida biofilm, ERa SRC1 pot, Smad3 inh, ERb SRC1 inh, ERa coact inh)
CCCNS(=O)(=O)c1ccc(NC(=O)c2cccnc2)cc1	none (no result: HePTP inh)
COC(=O)c1ccc(-c2ccc(/C=N\Nc3ccc([N+](=O)[O-])cn3)o2)cc1	none (no result: Candida biofilm, ERa SRC1 pot, Smad3 inh, ERb SRC1 inh, ERa coact inh)
N#Cc1c(NCCN)nc(NCc2ccccc2)c2c1CCN(Cc1ccccc1)C2	ERa coact inh 79
CCOc1ccccc1/C=N\N1CCN(c2ccccc2OC)CC1	none (no result: Candida biofilm, ERa SRC1 pot, Smad3 inh, ERb SRC1 inh, ERa coact inh)
